According to PubChem BioAssay (EPA / NIEHS):
Records with an inconclusive call do not appear. Activity calls are given as the source filed them. How the source made its calls: active means hit-call score of the fitted dose curve at least 0.9, where 1 is the maximum; inconclusive means response in the unintended direction; inactive means score below 0.9.

Assay: TOX21_p53_BLA_p5_viability: Viability Assessment in the Tox21 HCT-116 p53 Agonism Beta-lactamase Assay, Phase 5 (AID 2283600)
Description: TOX21_p53_BLA_p5 is a cell-based, single-readout assay that uses HCT116, a human intestinal cell line, […] in a 1536-well plate.TOX21_p53_BLA_p5_viability is an assay readout measuring cellular ATP content and detected with CellTiter-Glo Luciferase-coupled ATP quantitation.TOX21_p53_BLA_p5_viability used a type of viability reporter where loss-of-signal activity can be used to understand changes in the cell viability. Furthermore, this assay endpoint can be referred to as a secondary readout, because this assay has produced multiple assay endpoints where this one serves a viability function. To generalize the intended target to other relatable targets, this assay endpoint is annotated to the cell cycle intended target family, where the subfamily is cytotoxicity.
Thawing Method: Place 14 mL of pre-warmed thaw medium into a 15 mL of conical tub. Remove the vial of cells to be thawed from liquid nitrogen and thaw rapidly by placing at 37C in a water bath with gentle agitation for 1-2 minutes. Decontaminate the vial by wiping with 70% ethanol before opening in a biological safety cabinet. Transfer the vial contents drop-wise into 14 mL of thaw medium in a sterile 15-mL conical tub. Centrifuge cells at 900 rpm for 4 minutes and resuspend in thaw medium. Transfer contents to the T75 tissue culture flask containing Thaw Medium and place flask in a humidified 37C/5% CO2 incubator. Switch to growth medium at first passage.Propagation Method: Aspirate medium, rinse once in DPBS, add 0.25% Trypsin/EDTA and swirl to coat the cell evenly. Add an equal volume of Growth Medium to inactivate Trypsin after 2-3 minutes incubation at 37C. Centrifuge cells at 900 rpm for 4 minutes and resuspend in growth medium. Cell should be passage or fed at least twice a week.Assay Protocol: Harvest cells from culture in growth medium and resuspend in assay medium. 2.2 Dispense 4000 cells/5 uL/well into 1536-well black/clear bottom plates using a Multidrop dispenser. After the cells were incubated at 37C for 5 hours, 23 nL of compounds dissolved in DMSO were transferred to the assay plate by a PinTool resulting in a 217-fold dilution. Incubate the plates for 16 hours at 37C, 5% CO2. Add 1 uL of 6X LiveBLAzer FRET B/G (CCF4-AM) Substrate Mixture to each well using a BioRAPTR dispenser and incubate the plates at room temperature for 2 hours. Measure fluorescence intensity at 460 and 530 nm emission and 405 nm excitation by an Envision detector. Data is expressed as the ratio of 460nm/530nm emissions. Add 4 uL of Cell-titer Glo to each well using BioRAPTR and incubate the plates at room temperature for […]. For cell viability readout that measures cytotoxicity, 4 ul/well of CellTiter-Glo reagent was added into the assay plates using a Flying Reagent Dispenser. After 30 min incubation at room temperature, the luminescence intensity in the plates was measured using a ViewLux plate reader.

| Structure (SMILES) | outcome |
| --- | --- |
| OC(CCl)CCl | inactive |
| c1ccc2ncccc2c1 | inactive |
| CCCc1ccccc1 | inactive |
| Cc1cccc(O)c1C | inactive |
| CCCCCCCCCCCCCCO | inactive |
| Cn1c(=O)c2[nH]cnc2n(C)c1=O | inactive |
| C=CN1CCCC1=O | inactive |
| CCCCCCCCN(C)C | inactive |
| CCCCCCCCCCCCCCCCOS(=O)(=O)O | inactive |
| CCc1cccc(CC)c1N | inactive |
| OC(Cn1cncn1)(Cn1cncn1)c1ccc(F)cc1F | inactive |
| CCCCOC(=O)c1ccccc1 | inactive |
| CC(=O)c1ccccc1 | inactive |
| CC1(C)C(=O)N(Cl)C(=O)N1Cl | inactive |
| OCc1c[nH]c2ccccc12 | inactive |
| CCc1ccc(O)c(C(C)(C)C)c1 | inactive |
| O=S1(=O)CCCO1 | inactive |
| O=C1CN(N=Cc2ccc([N+](=O)[O-])o2)C(=O)N1 | inactive |
| O=C(O)c1ccc2c(c1)nc(C(=O)NC1CCN(C3CC3)CC1)n2Cc1cc(-c2ccc(Cl)s2)on1 | inactive |
| NNC(=O)c1ccncc1 | inactive |
| c1ccc2cc3ccccc3cc2c1 | inactive |
| CCOC(N)=O | inactive |
| NC(=O)NN=Cc1ccc([N+](=O)[O-])o1 | inactive |
| CCCCCCCC/C=C\CCCCCCCC(=O)OC[C@@H](O)[C@H]1OC[C@H](O)[C@H]1O | inactive |
| CCCCC(CC)C(=O)OCCOCCOCCOC(=O)C(CC)CCCC (stereo not drawn) | inactive |
| O=C(N[C@H](CO)[C@H](O)c1ccc([N+](=O)[O-])cc1)C(Cl)Cl | inactive |
| CCCCCCCCCC | inactive |
| S=P(N1CC1)(N1CC1)N1CC1 | inactive |
